# Measured values published in PubChem BioAssay (NCI).
# Compounds without any hit were thinned out: in the full panel of roughly 79,000, 15% have a hit. Unmarked numbers belong to inactive results. The source made the active and inactive calls. No stated cut-off is given here; in the data, active means growth inhibition above about 70%; inactive means the rest. Where a SMILES comes first, the peptide text is derived from it. [ ]: non-standard residue; d: D form. The star is where a group is joined. ξ: configuration not given here. Bz = O=C(c1ccccc1)*; Bn = c1ccc(C*)cc1; ξC = NC(CS)C(=O)O
# Tests used:
# [1] = NCI Yeast Anticancer Drug Screen. Data for the rad50 strain (AID 155);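 further: 0% = growth of vehicle-only cultures of the same strain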; settings: S. cerevisiae rad50 strain growth inhibition; at 50.0 µM; stronger effect = higher value
# Method in brief: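 Relative growth inhibition (compound vs vehicle) was measured in yeast with a defined repair-gene alteration.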
# [2] = NCI Yeast Anticancer Drug Screen. Data for the mec2-1 strain (AID 157); settings: S. cerevisiae mec2-1 strain, at 50.0 µM, stronger effect = higher value
# Method in brief: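 mec2-1 yeast strain, carrying an alteration in DNA damage repair or cell cycle control, was exposed to compounds; growth inhibition was measured relative to vehicle-treated controls.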
# [3] = NCI Yeast Anticancer Drug Screen. Data for the sgs1 mgt1 strain (AID 161);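 further: 0% = growth of cultures given vehicle only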; settings: S. cerevisiae sgs1 mgt1 strain, at 50.0 µM, stronger effect = higher value
# Method in brief: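 Percent growth inhibition was derived by comparing compound-exposed mutant yeast with vehicle-exposed cultures. The strain carries alterations in DNA damage repair.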
# [4] = NCI Yeast Anticancer Drug Screen. Data for the cln2 rad14 strain (AID 165);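 further: 0% = growth equal to vehicle treated cultures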; settings: S. cerevisiae cln2 rad14 strain, at 50.0 µM, stronger effect = higher value
# Method in brief: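 Yeast carrying cln2 and rad14 alterations (cell cycle control and DNA damage repair) were exposed to compounds. Growth inhibition was measured against vehicle-treated controls.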
# [5] = NCI Yeast Anticancer Drug Screen. Data for the bub3 strain (AID 167); settings: S. cerevisiae bub3 mutant strain, at 50.0 µM, stronger effect = higher value
# Method in brief: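 Screening used yeast with an engineered genetic alteration affecting cell cycle control. Compound-exposed cultures were compared with vehicle cultures, and reduced growth was taken as inhibition.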
# [6] = NCI Yeast Anticancer Drug Screen. Data for the mlh1 rad18 strain (AID 175); settings: S. cerevisiae mlh1 rad18 strain growth inhibition; at 50.0 µM; stronger effect = higher value
# Method in brief: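 Growth inhibition of the yeast strain was measured after compound exposure and expressed relative to vehicle-treated controls. The strain carries defined defects in DNA damage repair.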
Structure (SMILES),growth inhibition [1],growth inhibition [2],growth inhibition [3],growth inhibition [4],growth inhibition [5],growth inhibition [6]
Cc1cc(C)c(NC(=O)C(C)(C)C)c(C)c1,-7.15%,-12.9%,-17.7%,-48.9%,10.2%,-2.2%
N#CC(C(=O)CCC(=O)C(C#N)c1c(Cl)cccc1Cl)c1c(Cl)cccc1Cl (stereo not drawn),-18.3%,7.3%,-12.5%,-41.5%,6.55%,-11.1%
CCOC(=O)CC(=O)C1CCC2C3CC=C4CC(O)CCC4(C)C3CCC12C (stereo not drawn),36.5%,8.3%,47.4%,25.9%,2.1%,33.9%
Cn1nc(-c2ccccc2)c(C(=O)/C=C/c2ccc(F)cc2)c(N2CCOCC2)c1=O,-34.9%,-34%,-54.8%,5.9%,-21.6%,-15.8%
CC1=C(/C=C/C(C)=C/C=C/C(C)=C/C=C/C=C(C)/C=C/C=C(C)/C=C/C=C(C)/C=C/C=C(\C)C(=O)O)C(C)(C)CCC1,3.7%,25.6%,-21.8%,18.6%,7.6%,-2.1%
CCOC(=O)N(C)Cc1ccc(Cl)cc1,5.75%,-1.1%,1.25%,-26.2%,-11.8%,21.4%
Cc1cc(-c2ccc(Cl)cc2)c(C#N)c(=S)n1C1OC(CO)C(O)C(O)C1O (stereo not drawn),-19.4%,-11%,-5.3%,2.8%,-2.95%,2.8%
O=C1c2ccccc2C(=O)N1C/C=C/CN1C(=O)c2ccccc2C1=O,6.85%,-5.7%,12.2%,-9.4%,8.05%,2.5%
Cc1cccc(O)c1O,25.2%,0.15%,23.1%,-0.2%,16.8%,20.4%
CNC(=S)SC1=NS(=O)(=O)c2ccccc2N1,-9.1%,-5.05%,-2.75%,12.4%,-9.75%,23.4%
COc1ccc(CN(C)C)c(C(O)c2ccccc2)c1 (stereo not drawn),9.2%,-1.75%,0.7%,7.6%,9.5%,13.2%
Clc1ccc(CSc2nnc(SCc3ccc(Cl)cc3)c3[nH]cnc23)cc1,14.2%,0.05%,20.9%,25.9%,-3.2%,-11.7%
O=C(OCCO)c1ccccc1O,2.95%,-0.8%,-34%,3.3%,-0.9%,1.35%
O=C(Cc1ccccc1)NN1C(=O)/C(=C\c2cccc(O)c2)SC1=Nc1ccccc1,-11%,-18.9%,-6%,5.9%,-45.3%,-16.9%
CN(C)c1ccc(/C=C/c2nc3ccc([N+](=O)[O-])cc3[nH]2)cc1,-2.4%,3.6%,9.65%,14.2%,0.6%,0.1%
COC(=O)/C=C/c1ccc([N+](=O)[O-])cc1,-6.3%,-2.5%,20.9%,-24%,8.15%,-18.2%
O=C1NS(=O)(=O)c2cc(Cl)ccc21,-34.3%,-22.1%,-23.8%,-18.4%,-1.85%,-12.8%
CC1CS(=O)(=O)O1 (stereo not drawn),-4.45%,-6.75%,-18.6%,9.5%,10.3%,6.8%
COc1ccccc1Oc1ccccc1,-20.7%,-61.3%,-8.6%,13.6%,-34%,20.8%

Structure (SMILES),growth inhibition [1],growth inhibition [2],growth inhibition [3],growth inhibition [4],growth inhibition [5],growth inhibition [6]
NC(N)=NS(=O)(=O)c1ccc(N=Cc2c3ccccc3nc3ccccc23)cc1,98.7% (active),99.3% (active),99.2% (active),98.8% (active),96% (active),98.8% (active)
NNC(=O)CCCO,-33.9%,-24%,-7.5%,-8%,0.4%,8.25%
COC(=O)C1C2C=CC(C2)N1[C@@H](C)c1ccccc1 (stereo partly drawn),8.55%,-28.3%,-40.1%,-5.6%,-28%,-21.4%
CCOC(=O)c1ccc(NN=NCCF)cc1,15.8%,10%,0.4%,6.4%,-32.5%,-44.1%
Cc1ccc(C2=C(c3ccccc3)C(O)(c3ccccc3)C(c3ccccc3)=C2c2ccc(C)cc2)cc1,-1.6%,-20.1%,-31.5%,15.8%,14.1%,-12.7%
O=C(CNC(=O)c1ccccc1)NC(CSCc1ccccc1)C(=O)O (stereo not drawn) (Bz-Gly-[ξC](Bn)-OH),-12.4%,5.55%,-28.8%,-19.1%,-34.2%,-1.3%
CCCCc1ccc(N=Nc2ccccc2)cc1,-9.35%,-17.5%,-15.6%,-59%,-6.05%,-32.2%
NCCS/C=C\C(=O)OCc1ccc(Br)cc1,31.6%,4.4%,9.65%,6.45%,19.1%,54.1%
O=C(O)CCCC/C=C/CCCCCCC1C=CCC1 (stereo not drawn),-23.4%,-35.9%,9.8%,0.7%,-3.65%,1.65%
CCOC(=O)C(C#N)=C(CC)CC,-4%,-12.3%,-9.2%,-3.95%,-12.1%,-0.2%
c1ccc(C(c2ccccc2)c2cc(-c3cc(C(c4ccccc4)c4ccccc4)[nH]n3)n[nH]2)cc1,-9.25%,21.4%,-7.55%,-28.6%,-11.6%,6.25%
COC(=O)Cc1cc(=O)c2cc(C)ccc2[nH]1,0.9%,3.6%,-2.7%,-29.6%,-13.9%,-1.15%
CC(C)(O)C(F)(F)F,13.8%,-5.85%,27.1%,12.2%,-3.4%,25.5%
COc1ccc(OCc2nc3cc(C(F)(F)F)ccc3nc2-c2ccccc2)cc1,-2.65%,3.45%,11.2%,5.2%,25.9%,-70.4%
O=C(O)c1ccc(C(=O)O)c(C(=O)Nc2ccc3c(c2)C(=O)c2ccccc2-3)c1,41.9%,-26.6%,-2.15%,-2.85%,9.7%,48.9%
COCC/C=C/CCl,-8.75%,-22.6%,-8.35%,-8.95%,-7.65%,5.1%
CCOC(=O)CSc1nnc(N)s1,21%,6.55%,-6.15%,3.15%,-6.75%,-1.5%
COc1ccc(CCN=C(C)c2cc(Cl)cc(Cl)c2O)cc1OC,31.1%,16.2%,7%,19.3%,-0.4%,13.9%
CCC(C)SC1=NC(N)=NC2=NC=NC21 (stereo not drawn),-11.6%,-2.85%,-9.3%,-21.8%,6.05%,4.25%
